# Most compounds without a hit are left out; they make up all but 7% or so of the library.
# ADAM17 inh = inhibitors of human ADAM17 | 0.83% of 370,000 active | inhibition, % at 6.95 µM | recombinant ADAM17, EDANS/DABCYL FRET peptide cleavage;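 active = inhibition above the mean of compounds lying between control limits plus 3 SD, set per campaign, cut at about 8.5% in these data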;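 also: 0% = DMSO-only wells as the low control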
# rCAG binder = r(CAG) repeat RNA binding. AID 651821. 1.3% of 370,000 active. inhibition, % at 3 µM. TO-PRO-1 dye displacement fluorescence;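 active = inhibition above the plate cutoff, the mean of all test compounds on that plate plus 3 SD, cut at about 35% in these data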;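 also: 0% = DMSO alone and 100% = 100 µM mitoxantrone as full dye displacement; higher means more dye released from RNA so lower well fluorescence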
# ADAM10 inh = ADAM10 inhibition, QFRET primary screen. AID 720582. O14672. recombinant ADAM10, EDANS/DABCYL FRET peptide cleavage, 3 h. 0.62% of 370,000 active. inhibition, % at 7 µM;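 active = inhibition above a per-campaign cutoff equal to the mean of compounds falling between control-based bounds plus 3 SD, cut at about 20% in these data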;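 also: 0% = DMSO wells while the 100% control is not disclosed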
# proKLK7 act = activators of human kallikrein-7 zymogen. P49862. purified proKLK7, EDANS-DABCYL substrate fluorescence; 100% is mature enzyme control, 0% vehicle. AID 652039. 0.9% of 370,000 active. activation, % at 7 µM;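 active = activation above the mean of all tested compounds plus 3 SD, computed per campaign excluding outliers beyond control limits, cut at about 13% in these data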
# AHR activator = activators of human aryl hydrocarbon receptor; P35869; AHR-responsive luciferase reporter cells, luminescence; activation, % at 5 µM; 2.5% of 320,000 active; in the data active = activation above about 47%;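 also: 0% = vehicle wells and 100% = reference agonist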
# Target sequence (P35869 whole entry, looked up): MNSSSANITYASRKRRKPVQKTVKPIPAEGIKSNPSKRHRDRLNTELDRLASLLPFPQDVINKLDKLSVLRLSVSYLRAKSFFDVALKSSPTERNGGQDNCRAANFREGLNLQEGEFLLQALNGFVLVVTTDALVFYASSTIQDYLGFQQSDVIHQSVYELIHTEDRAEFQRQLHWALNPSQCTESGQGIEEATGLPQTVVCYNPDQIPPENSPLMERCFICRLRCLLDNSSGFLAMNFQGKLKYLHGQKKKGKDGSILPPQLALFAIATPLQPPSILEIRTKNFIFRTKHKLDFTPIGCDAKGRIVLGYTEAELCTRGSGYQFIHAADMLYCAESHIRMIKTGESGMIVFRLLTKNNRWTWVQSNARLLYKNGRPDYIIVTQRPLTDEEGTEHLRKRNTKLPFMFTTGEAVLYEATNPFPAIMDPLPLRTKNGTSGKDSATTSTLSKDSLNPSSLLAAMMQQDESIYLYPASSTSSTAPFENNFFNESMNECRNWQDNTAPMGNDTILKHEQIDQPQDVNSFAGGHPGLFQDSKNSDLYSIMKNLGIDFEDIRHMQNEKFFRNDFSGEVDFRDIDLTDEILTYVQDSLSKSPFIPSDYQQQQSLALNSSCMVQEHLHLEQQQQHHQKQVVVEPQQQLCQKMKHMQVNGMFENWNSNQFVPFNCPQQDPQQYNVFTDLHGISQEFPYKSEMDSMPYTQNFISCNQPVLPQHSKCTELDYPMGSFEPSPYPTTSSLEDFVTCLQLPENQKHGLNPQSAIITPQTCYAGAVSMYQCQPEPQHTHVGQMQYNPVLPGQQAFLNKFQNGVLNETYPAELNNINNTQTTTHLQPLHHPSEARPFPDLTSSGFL
# GRIN3A LBD mod = modulates the human NR3A ligand-binding domain. NR3A LBD differential scanning fluorimetry, Tm shift; 0% = protein alone, 100% = glycine-bound protein. 2.5% of 340,000 active. Tm shift relative to glycine control, % at 25 µM;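 active = melting temperature shift of at least 10% of the positive control shift, at one fixed dose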
# Starred values were filed as active, the others as inactive; . = no result given.
SMILES,ADAM17 inh,rCAG binder,ADAM10 inh,proKLK7 act,AHR activator,GRIN3A LBD mod
Cc1ccc(-n2[nH]c(C)c(C=Nc3ccc(S(=O)(=O)Nc4nccs4)cc3)c2=O)c(C)c1,.,.,.,.,2,.
CCOc1ccccc1NC(=O)c1cc2c(C)nn(-c3ccccc3)c2s1,1,5,-3,-6,.,.
COc1ccc(/C=C2\CC/C(=C\c3ccc(OC)c(OC)c3)C2=O)cc1OC,-1,1,4,0,0,16*
Cc1cc(Nc2ccc([N+](=O)[O-])cc2)nc2ccccc12,2,18,5,0,-5,39*
O=C(N/N=C/c1ccco1)c1cc(-c2ccccc2)n[nH]1,2,5,2,1,3,-5
CCOC(=O)c1ccc(NCc2nc3ccccc3n2C)cc1,-2,-4,4,0,59*,0
Cc1ccc(S(=O)(=O)N2[C@@H](c3cccc(Cl)c3)C(C(=O)OC(C)(C)C)=CC[C@H]2c2ccc(C(C)C)cc2)cc1,-2,2,-7,0,.,.
COc1ccccc1/C=C/C(=O)c1cc(Br)ccc1OC(=O)c1ccco1,6,3,12,-2,74*,2
O=C(O)c1ccc(Nc2nc(-c3cccnc3)cs2)cc1O,-5,9,-3,0,10,-3
CCCCP(=O)(CCCC)c1ccccc1C(=O)O,-6,9,-9,0,5,12*
Oc1ccc(Br)cc1C=Nc1ccc(Cl)cc1,-1,0,-4,0,-3,0
CC1=C[C@]2(C[N+](Cc3ccccc3)=C(N)N2)n2c(=O)n(-c3ccccc3)c(=O)n2C1,3,7,-2,0,.,.
COC(=O)Cn1c(=NC(=O)c2sc3ccccc3c2Cl)sc2cc(S(N)(=O)=O)ccc21,-10,-2,-32,-13,0,13*
c1cc(Nc2ncnc3sccc23)cc(-c2nnc3n2CCCCC3)c1,-4,0,-14,0,49*,2
c1ccc2c(-c3nc(C4CCCCC4)no3)cc(-c3ccncc3)nc2c1,.,.,.,.,2,15*
O=c1cc(-c2ccccc2)nc2nc(-c3ccccc3)[nH]n12,-7,-1,-10,0,74*,-23
Oc1ccc2ccccc2c1N=Nc1ccc(F)cc1,-24,5,3,0,38,0
O=[N+]([O-])c1ccc(CN2CCOCCOCCN(Cc3ccc([N+](=O)[O-])cc3Cl)CCOCC2)c(Cl)c1,-1,.,5,.,.,.
CC(C)(C)c1ccc(-c2nnc(SC3CCOC3=O)n2Cc2ccccc2)cc1 (stereo not given),2,-3,5,1,1,13*
C[C@@H]1CN(c2ccc(N3CCN(C(=O)OC(C)(C)C)C[C@@H]3C)cc2C#N)CCN1Cc1ccccc1,-11,5,-57,0,.,.
O=C(CNc1ccc(F)cc1)N/N=C/c1c(O)ccc2ccccc12,-1,20,-5,-1,16,27*
O=[N+]([O-])c1cccc(-c2csc(N/N=C/c3cccc(O)c3)n2)c1,7,31,19,0,74*,24*
Cn1c(CNc2nc3ccccc3n2C)nc2ccccc21,4,2,1,0,49*,0
CCc1ccccc1NC(=O)c1ccc(CN2CCC(Cc3ccccc3)CC2)cc1,-4,-1,-3,0,-1,1
O=C1CCC[C@H]2[C@@H](Cc3ccccc3)[C@@H](O)CC[C@]23CCCN13,1,.,0,.,.,.
SMILES,ADAM17 inh,rCAG binder,ADAM10 inh,proKLK7 act,AHR activator,GRIN3A LBD mod
CCc1ccc(Nc2nnc(SCC(=O)NC(=O)c3cccn3C)s2)cc1,1,8,-1,0,-4,-5
O=C(CSc1nnc(SCc2cccc3ccccc23)s1)Nc1ccccc1-c1ccccc1,-1,6,-3,0,.,.
COc1ccc(N2CCN(C(=O)c3c(Cl)cnn3C)CC2)cc1,1,1,4,0,7,-1
Cc1nn(-c2cccc(Cl)c2)c(Cl)c1/C=N/NC(=O)c1cccnc1,-1,-3,-4,0,78*,-4
COc1ccc(C(=O)Nc2ccc(S(=O)(=O)N3CCOCC3)cc2)cc1[N+](=O)[O-],-6,3,2,0,-2,35*
CC1=CSC2=NC(=O)/C(=C\c3cccn3-c3ccccc3)C(=N)N12,-8,5,-13,3,14,3
CC1(C)CC(=O)C=C(c2ccc(COC(=O)c3ccc(Br)cc3)cc2)C1=O,-6,3,-10,-1,.,.
CC(=O)N/C(=N/c1nc(C)cc(C)n1)Nc1ccc(NC(C)=O)cc1,2,-3,2,0,15,2
COCC(=O)n1nc(-c2ccccc2)nc1NCc1ccc(F)cc1,-5,-4,-9,0,8,13*
O=C(OCc1cn(Cc2ccc(F)c(F)c2)nn1)N1CCOCC1,-6,3,-11,0,.,.
COC(=O)c1ccc(NC2CC(=O)N(c3ccccc3C)C2=O)cc1 (stereo not given),-5,-2,-5,1,-1,0
N#C/C(=N\O)c1nc2ccccc2[nH]1,-2,3,-5,0,16,22*
O=C(Nc1ccc([N+](=O)[O-])cc1Cl)c1cc(Cl)ccc1O,-3,4,-12,0,13,20*
C[C@H](NC(=O)c1[nH]cnc1C(=O)Nc1ccc(Cl)cc1)c1ccccc1,7,19,16,0,20,24*
S=c1[nH]nc(-c2ccncc2)n1/N=C/C=C/c1ccco1,0,15,2,0,5,0
CN(C)c1ccc(-c2nn3c(-c4ccco4)nnc3s2)cc1,-15,10,-52,-39,.,.
CCCOc1ccc2c(c1)C(=NN=C(N)N)c1cc(OCCC)ccc1-2,1,18,14,0,20,34*
CCCCC1O[C@@H](C)[C@@H]2CN3CCc4c([nH]c5ccccc45)[C@@H]3C[C@@H]2N1C (stereo not given in full),-19,0,-72,0,.,.
COc1ccc(C(=O)NCC(=O)OCC(=O)N2N=C(c3ccc(Cl)cc3)CC2c2ccco2)cc1OC (stereo not given),4,-1,13,0,-2,11*
C[C@H]1CN([C@@H](C)CO)C(=O)c2cccc(NC(=O)Nc3ccc(C(F)(F)F)cc3)c2O[C@@H]1CN(C)S(=O)(=O)c1ccc(Cl)cc1,9.2*,6,24*,1,0,23*
CCOC(=O)C1=C(C(=O)OCC)C2N(Cc3ccccc3)c3ccccc3[C@@]23C[C@@H](C(=O)OC)N(S(=O)(=O)c2ccc(C(F)(F)F)cc2)C3=N1 (stereo not given in full),1,8,-1,0,.,.
N#Cc1c(-c2ccccc2)[nH]c(=S)[nH]c1=O,0,1,-5,0,-1,0
O=C(NCC(c1cccs1)N1CCOCC1)c1cc2ccccc2oc1=O (stereo not given),-6,1,-20,0,0,4
COc1ccccc1/C=N\Nc1ccccc1[N+](=O)[O-],-5,0,3,-1,79*,-2
CCCCCCCCCC[N+](C)(C)CC/C=C1/c2ccccc2Sc2ccc(Cl)cc21,.,.,.,.,0,22*
CCCC(C)C(=O)Nc1nc(C)c(-c2csc(Nc3cc(OC)ccc3OC)n2)s1 (stereo not given),5,29,9,-1,74*,-3
Cc1cccc(-n2c(C)cc(/C=C3\NC(=O)NC3=O)c2C)c1,-14,7,-25,1,82*,0
Cc1nc(N2CCC(C)CC2)c2c(C)c(C(=O)Nc3ccc4c(c3)OCCO4)sc2n1,-1,1,4,-2,0,-3
CCOC(=O)N1CCN(S(=O)(=O)c2ccc(C(=O)Nc3sc4c(c3C#N)CCC4)cc2)CC1,-3,10,6,0,3,1

# Screening results as filed in PubChem BioAssay.
